The sample as a whole holds a higher share of hits than the screen did.
MgrA DNA FP – alters Staphylococcus aureus MgrA binding to DNA. fluorescence polarization. inhibition, % (concentration not given with the values). 0.13% of 84,000 active. AID 602314; in the data active = inhibition above about 30%, passing the limit was not always enough;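 note: higher means less MgrA bound to DNA so lower polarization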
Hits are given with their value; 0 = inactive; + = active, no number.

SMILES	MgrA DNA FP
COc1cccc2c1C(=O)c1c(O)c3c(c(O)c1C2=O)C[C@@](O)(C(C)=O)C[C@@H]3OC1CC(N)C(O)C(C)O1 (stereo not given in full)	+
O=C(/C=C/c1ccccc1)/C=C/c1ccco1	0
CCOc1ccc(C(=O)CSc2nnc(-c3ccco3)c(-c3ccco3)n2)cc1NC(=O)CC	92
C=C(C)C1Cc2cc(/C=C/C(=O)O)c(O)cc2O1 (stereo not given)	54
N#Cc1c(F)cccc1Oc1ccc(F)cc1	0
O/N=C1/CCCCC1Cn1ccnc1 (stereo not given)	0
O=C1C=C(NC2CCCC2)CC(c2ccccc2)C1 (stereo not given)	0
Cc1ccc2c(c1)c(C)cc(=O)n2CCC(=O)O	0
O=C1C(c2ccc(Br)cc2)=C(O)c2ccccc21	0
CCCCCCCc1ccc(NC(=O)Nc2ccc(F)cc2)cc1	0
O=C(NCc1ccccc1)C1CCCN(S(=O)(=O)c2ccccc2)C1 (stereo not given)	0
O=C1NC(=S)N(c2ccccc2)C(=O)/C1=C\c1ccoc1	76
CC(C)CC(=O)N1CCN(C(=O)COc2ccc(-c3ccccc3)cc2)CC1	0
O=C(O)c1cccc(-c2ccc(/C=c3/sc4nc5ccccc5n4c3=O)o2)c1	44
O=c1[nH]c(-c2ccc(Cl)cc2)nc2ccc(N3CCCC3)cc12	0
COc1cccc(C(C(=O)NCC2CCCO2)N(CC2CCCO2)C(=O)CC2C(=O)c3ccccc3S2(=O)=O)c1 (stereo not given)	0
O=C(NCCO)c1ccc2nc(-c3ccco3)c(-c3ccco3)nc2c1	0
CCOc1ccccc1C(=O)N(C)c1ccccc1	0
COc1cc(/C=C2\CCc3ccccc3C2=O)cc(OC)c1OC	0
Fc1ccc(C2Nc3ccc(Br)cc3C3C=CCC32)cc1 (stereo not given)	0
CC(=O)Nc1sccc1C(=O)O	0
O=C1c2ccccc2C(=O)c2c1cccc2-c1cccc2c1C(=O)c1ccccc1C2=O	0
COCC(=O)N1N=C(c2cccc(NS(C)(=O)=O)c2)CC1c1ccccc1C (stereo not given)	0
CN1CCCc2cc(/C=C3\CC/C(=C/c4ccc5c(c4)N(C)CCC5)C3=O)ccc21	0
COC(=O)c1c(C)oc(C)c1S(=O)(=O)NC1CCCCCCCCCCC1	0
SMILES	MgrA DNA FP
Cc1ccc(C)n1C(CC(=O)O)c1ccc2c(c1)OCO2 (stereo not given)	53
CCCN(CCC)c1ccc(/C=N/n2cnnc2)cc1	0
Cc1ccc(S(=O)(=O)/C(C#N)=C/C2=Cc3ccccc3OC2)cc1	62.1
Cc1ccc(-c2nn(-c3ccccc3)cc2/C=C2\SC(=S)NC2=O)cc1	0
O=C(O)c1cc2c3c(c1)C1C=CCC1C(c1ccccc1)N3CC1CC=CC21 (stereo not given)	0
CC1CCc2c(sc3nc(-c4ccccc4Cl)oc(=O)c23)C1 (stereo not given)	0
Cc1nc(-c2ccc(Cl)cc2)sc1-c1ccnc(N)n1	0
O=C(OCC1c2ccccc2-c2ccccc21)ON1C(=O)CCC1=O	68.4
O=C(/C=C/c1ccco1)Nc1cccc(NC(=O)/C=C/c2ccco2)n1	0
Cc1cn(C/C=C\c2ccccc2)c(=O)n(C/C=C/c2ccccc2)c1=O	0
CN1C(=O)CN(C2CCCCC2)C(=O)c2ccccc21	0
CCN(CC)CCSc1nc2ccc(OC)cc2[nH]1	0
COc1cccc(N2C(=O)/C(=C/C=C/c3ccco3)C(=O)NC2=S)c1	86
COc1ccc(NC(=O)/C(C#N)=C/C=C/c2ccco2)cc1	0
Cc1ccc(/C=C2/SC(=S)N(CCc3ccc(Cl)cc3)C2=O)o1	0
Cc1ccc(C)n1CCC(=O)O	103.4
COC(=O)c1cccc2c1C(=O)c1ccccc1-2	0
O=C1CSC(c2ccccc2C(F)(F)F)N1c1ccc(Br)cc1 (stereo not given)	0
CSc1nsc(SC)c1C(=O)NC(=O)Nc1ccc(C(C)C)cc1	0
O=C(O)C1Nc2ccccc2C2C=CCC12 (stereo not given)	0
CC1=NN(c2nc3ccccc3[nH]2)C(=O)C1CCC(C)C (stereo not given)	0
CCc1ccc(-c2nn(-c3ccccc3)cc2/C=C2\SC(=S)NC2=O)cc1	0
COc1ccc2oc(=O)c(-c3nc4ccc(OC)cc4[nH]3)cc2c1	0
CCC(C(=O)NC(C)c1ccc2c(c1)OCO2)c1ccccc1 (stereo not given)	0
O=C(ON1C(=O)C2C3C=CC(O3)C2C1=O)c1ccc(Cl)s1 (stereo not given)	0
O=C(c1ccc2c(c1)C(=O)N(Cc1ccco1)C2=O)N1CCOCC1	0
